In PubChem BioAssay AID1159580 (chemical genetic matrix, 2015):
The whole screen tested about 5,500 compounds, of which about 2,000 (36%) were called active. Roughly 18% stayed inconclusive and do not appear here. Rule as the data show it: active = normalized growth mostly below about 0.91 (no sharp cut-off); inconclusive = no clear call, values can overlap the other calls; inactive = mostly above about 0.92. Some of the results follow.

Assay: chemical genetic growth profiling, strain panel (AID 1159580);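 also: tested at 20 µM; growth read once vehicle control cultures reached saturation at 30 °C; 1 = growth at the plate median or of vehicle wells; lower values mean less growth of the strain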
Details: growth OD

Measured: normalized growth

COc1c(C)c2c(c(C)c1Cl)Oc1c(Cl)c(OC)c(Cl)c(C)c1C(=O)O2
inactive: S. cerevisiae deletion strains, locus YAL013W, strain DEP1, stronger effect = lower value 0.992 | S. cerevisiae deletion strains, locus YBR021W, strain FUR4, stronger effect = lower value 1.05 | S. cerevisiae deletion strains, locus YBR229C, strain ROT2, stronger effect = lower value 1.01 | S. cerevisiae deletion strains, locus YCL029C, strain bik1, stronger effect = lower value 1.02 | S. cerevisiae deletion strains, locus YDL035C, strain GPR1, stronger effect = lower value 1.01 | S. cerevisiae deletion strains, locus YDL074C, strain BRE1, stronger effect = lower value 1 | S. cerevisiae deletion strains, locus YDL101C, strain DUN1, stronger effect = lower value 1.01 | S. cerevisiae deletion strains, locus YDL134C, strain PPH21, stronger effect = lower value 1.01 | S. cerevisiae deletion strains, locus YDL185W, strain tfp1, stronger effect = lower value 1.02 | S. cerevisiae deletion strains, locus YDL192W, strain arf1, stronger effect = lower value 1.02 | S. cerevisiae deletion strains, locus YDR101C, strain arx1, stronger effect = lower value 1.01 | S. cerevisiae deletion strains, locus YDR150W, strain NUM1, stronger effect = lower value 1.02 | S. cerevisiae deletion strains, locus YDR162C, strain NBP2, stronger effect = lower value 0.987 | S. cerevisiae deletion strains, locus YDR318W, strain mcm21, stronger effect = lower value 1.03 | S. cerevisiae deletion strains, locus YDR388W, stronger effect = lower value 1.01 | S. cerevisiae deletion strains, locus YDR502C, strain sam2, stronger effect = lower value 1.01 | S. cerevisiae deletion strains, locus YEL061C, strain CIN8, stronger effect = lower value 1.01 | S. cerevisiae deletion strains, locus YER110C, stronger effect = lower value 1.02 | S. cerevisiae deletion strains, locus YER155C, strain BEM2, stronger effect = lower value 1.01 | S. cerevisiae deletion strains, locus YER167W, strain BCK2, stronger effect = lower value 1.03 | S. cerevisiae deletion strains, locus YGL078C, strain dbp3, stronger effect = lower value 1.01 | S. cerevisiae deletion strains, locus YGL086W, strain mad1, stronger effect = lower value 1.02 | S. cerevisiae deletion strains, locus YGL248W, strain PDE1, stronger effect = lower value 1.02 | S. cerevisiae deletion strains, locus YGR078C, strain PAC10, stronger effect = lower value 1.01 | S. cerevisiae deletion strains, locus YGR135W, strain pre9, stronger effect = lower value 1 | S. cerevisiae deletion strains, locus YGR229C, strain SMI1, stronger effect = lower value 0.991 | S. cerevisiae deletion strains, locus YGR252W, strain gcn5, stronger effect = lower value 1.05 | S. cerevisiae deletion strains, locus YHR030C, strain SLT2, stronger effect = lower value 1.02 | S. cerevisiae deletion strains, locus YHR079C, strain IRE1 (second series), stronger effect = lower value 1.03 | S. cerevisiae deletion strains, locus YHR094C, strain hxt1, stronger effect = lower value 1.01 | S. cerevisiae deletion strains, locus YHR129C, strain ARP1, stronger effect = lower value 1.02 | S. cerevisiae deletion strains, locus YHR200W, strain rpn10, stronger effect = lower value 1.02 | S. cerevisiae deletion strains, locus YIL066C, strain RNR3, stronger effect = lower value 1 | S. cerevisiae deletion strains, locus YIL073C, strain SPO22, stronger effect = lower value 1.08 | S. cerevisiae deletion strains, locus YIL125W, strain kgd1, stronger effect = lower value 1.02 | S. cerevisiae deletion strains, locus YIR030C, strain dcg1, stronger effect = lower value 1.01 | S. cerevisiae deletion strains, locus YJL095W, strain BCK1, stronger effect = lower value 1.02 | S. cerevisiae deletion strains, locus YJL134W, strain LCB3, stronger effect = lower value 1.01 | S. cerevisiae deletion strains, locus YJL168C, strain set2, stronger effect = lower value 1.01 | S. cerevisiae deletion strains, locus YJL187C, strain SWE1 (second series), stronger effect = lower value 1.01 | S. cerevisiae deletion strains, locus YJR043C, strain POL32, stronger effect = lower value 1.04 | S. cerevisiae deletion strains, locus YJR075W, strain HOC1, stronger effect = lower value 1.01 | S. cerevisiae deletion strains, locus YKL009W, strain mrt4, stronger effect = lower value 1.03 | S. cerevisiae deletion strains, locus YKL068W, stronger effect = lower value 1.01 | S. cerevisiae deletion strains, locus YKL085W, strain MDH1 (second series), stronger effect = lower value 1.02 | S. cerevisiae deletion strains, locus YKL085W, strain MDH1, stronger effect = lower value 1.02 | S. cerevisiae deletion strains, locus YKL190W, strain CNB1, stronger effect = lower value 1.01 | S. cerevisiae deletion strains, locus YKR001C, strain vps1, stronger effect = lower value 1.03 | S. cerevisiae deletion strains, locus YLR039C, strain RIC1, stronger effect = lower value 1.06 | S. cerevisiae deletion strains, locus YLR058C, strain SHM2, stronger effect = lower value 1.02 | S. cerevisiae deletion strains, locus YLR102C, strain apc9, stronger effect = lower value 1.01 | S. cerevisiae deletion strains, locus YLR262C, strain YPT6, stronger effect = lower value 1.02 | S. cerevisiae deletion strains, locus YLR268W, strain sec22, stronger effect = lower value 0.997 | S. cerevisiae deletion strains, locus YLR330W, strain CHS5, stronger effect = lower value 1.02 | S. cerevisiae deletion strains, locus YLR342W, strain FKS1 (second series), stronger effect = lower value 1.08 | S. cerevisiae deletion strains, locus YLR371W, strain rom2, stronger effect = lower value 1.02 | S. cerevisiae deletion strains, locus YLR418C, strain cdc73, stronger effect = lower value 0.989 | S. cerevisiae deletion strains, locus YML016C, strain PPZ1, stronger effect = lower value 1.01 | S. cerevisiae deletion strains, locus YML032C, strain rad52, stronger effect = lower value 1.03 | S. cerevisiae deletion strains, locus YML124C, strain tub3, stronger effect = lower value 1.01 | S. cerevisiae deletion strains, locus YMR078C, strain ctf18, stronger effect = lower value 1.02 | S. cerevisiae deletion strains, locus YMR223W, strain ubp8, stronger effect = lower value 1.03 | S. cerevisiae deletion strains, locus YMR263W, strain SAP30, stronger effect = lower value 1.01 | S. cerevisiae deletion strains, locus YMR307W, strain GAS1, stronger effect = lower value 1.06 | S. cerevisiae deletion strains, locus YNL067W, strain RPL9B, stronger effect = lower value 1.01 | S. cerevisiae deletion strains, locus YNL128W, strain TEP1, stronger effect = lower value 0.967 | S. cerevisiae deletion strains, locus YNL153C, strain GIM3, stronger effect = lower value 1 | S. cerevisiae deletion strains, locus YNL233W, strain BNI4, stronger effect = lower value 1.02 | S. cerevisiae deletion strains, locus YNL250W, strain rad50, stronger effect = lower value 1.01 | S. cerevisiae deletion strains, locus YNL271C, strain bni1, stronger effect = lower value 1.01 | S. cerevisiae deletion strains, locus YNL298W, strain CLA4, stronger effect = lower value 1.03 | S. cerevisiae deletion strains, locus YNL307C, strain MCK1, stronger effect = lower value 1.03 | S. cerevisiae deletion strains, locus YNL322C, strain KRE1, stronger effect = lower value 1 | S. cerevisiae deletion strains, locus YNR052C, strain pop2, stronger effect = lower value 1.02 | S. cerevisiae deletion strains, locus YOL006C, strain TOP1, stronger effect = lower value 1.1 | S. cerevisiae deletion strains, locus YOL012C, strain htz1 0.785 | S. cerevisiae deletion strains, locus YOL147C, strain pex11, stronger effect = lower value 1.01 | S. cerevisiae deletion strains, locus YOR061W, strain CKA2, stronger effect = lower value 1.01 | S. cerevisiae deletion strains, locus YOR069W, strain VPS5, stronger effect = lower value 1.02 | S. cerevisiae deletion strains, locus YOR136W, strain idh2, stronger effect = lower value 1.02 | S. cerevisiae deletion strains, locus YOR144C, strain elg1, stronger effect = lower value 1.01 | S. cerevisiae deletion strains, locus YOR184W, strain ser1, stronger effect = lower value 1.05 | S. cerevisiae deletion strains, locus YOR316C, strain cot1, stronger effect = lower value 1.02 | S. cerevisiae deletion strains, locus YPL055C, strain LGE1, stronger effect = lower value 0.99 | S. cerevisiae deletion strains, locus YPL241C, strain CIN2, stronger effect = lower value 1 | S. cerevisiae deletion strains, locus YPR119W, strain clb2, stronger effect = lower value 1 | S. cerevisiae deletion strains, locus YPR141C, strain kar3, stronger effect = lower value 1.01 | S. cerevisiae deletion strains, locus YPR163C, strain tif3, stronger effect = lower value 1.03 | S. cerevisiae deletion strains, locus YPR167C, strain met16, stronger effect = lower value 1.01 | S. cerevisiae deletion strains, strain wtn01, stronger effect = lower value 1.01 | S. cerevisiae strains, strain wild type, stronger effect = lower value 1
